Measurements taken from PubChem BioAssay AID1159580 (chemical genetic matrix, 2015).
Hit rate of the full screen: of about 5,500 compounds, about 2,000 (36%) were called active. Not shown: some 18% with an inconclusive outcome. Cut-off read from the data, not from the text of the source: active = normalized growth mostly below about 0.91 (no sharp cut-off); inconclusive = no clear call, values can overlap the other calls; inactive = mostly above about 0.92. The list shows a part of the results.

Assay: chemical genetic growth profiling, strain panel (AID 1159580);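 note: tested at 20 µM; growth read once vehicle control cultures reached saturation at 30 °C; 1 = growth at the plate median or of vehicle wells; lower values mean less growth of the strain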
Details: growth OD

Measured: normalized growth

CCOc1ccc2c(c1)C(C)=CC(C)(C)N2
inactive: S. cerevisiae deletion strains, locus YJR043C, strain POL32, stronger effect = lower value 0.979 | S. cerevisiae deletion strains, locus YJR075W, strain HOC1, stronger effect = lower value 0.975 | S. cerevisiae deletion strains, locus YKL009W, strain mrt4, stronger effect = lower value 0.988 | S. cerevisiae deletion strains, locus YKL068W, stronger effect = lower value 0.989 | S. cerevisiae deletion strains, locus YKL085W, strain MDH1 (second series), stronger effect = lower value 0.987 | S. cerevisiae deletion strains, locus YKL085W, strain MDH1, stronger effect = lower value 0.987 | S. cerevisiae deletion strains, locus YKL160W, strain elf1, stronger effect = lower value 0.996 | S. cerevisiae deletion strains, locus YKL190W, strain CNB1, stronger effect = lower value 0.997 | S. cerevisiae deletion strains, locus YKR001C, strain vps1, stronger effect = lower value 0.976 | S. cerevisiae deletion strains, locus YKR026C, strain gcn3, stronger effect = lower value 0.979 | S. cerevisiae deletion strains, locus YKR091W, strain srl3, stronger effect = lower value 0.98 | S. cerevisiae deletion strains, locus YLL001W, strain dnm1, stronger effect = lower value 1 | S. cerevisiae deletion strains, locus YLL026W, stronger effect = lower value 0.986 | S. cerevisiae deletion strains, locus YLL041C, strain sdh2, stronger effect = lower value 0.989 | S. cerevisiae deletion strains, locus YLR027C, strain aat2, stronger effect = lower value 1.01 | S. cerevisiae deletion strains, locus YLR039C, strain RIC1, stronger effect = lower value 0.997 | S. cerevisiae deletion strains, locus YLR058C, strain SHM2, stronger effect = lower value 0.984 | S. cerevisiae deletion strains, locus YLR102C, strain apc9, stronger effect = lower value 0.992 | S. cerevisiae deletion strains, locus YLR221C, strain rsa3, stronger effect = lower value 1 | S. cerevisiae deletion strains, locus YLR258W, strain gsy2, stronger effect = lower value 0.997 | S. cerevisiae deletion strains, locus YLR262C, strain YPT6 (second series), stronger effect = lower value 0.981 | S. cerevisiae deletion strains, locus YLR262C, strain YPT6, stronger effect = lower value 0.969 | S. cerevisiae deletion strains, locus YLR268W, strain sec22, stronger effect = lower value 0.924 | S. cerevisiae deletion strains, locus YLR320W, strain mms22, stronger effect = lower value 0.982 | S. cerevisiae deletion strains, locus YLR330W, strain CHS5, stronger effect = lower value 1 | S. cerevisiae deletion strains, locus YLR342W, strain FKS1 (second series), stronger effect = lower value 0.999 | S. cerevisiae deletion strains, locus YLR342W, strain FKS1, stronger effect = lower value 0.987 | S. cerevisiae deletion strains, locus YLR357W, strain rsc2, stronger effect = lower value 0.963 | S. cerevisiae deletion strains, locus YLR370C, strain arc18, stronger effect = lower value 0.998 | S. cerevisiae deletion strains, locus YLR371W, strain rom2, stronger effect = lower value 0.976 | S. cerevisiae deletion strains, locus YLR384C, strain iki3, stronger effect = lower value 0.989 | S. cerevisiae deletion strains, locus YLR418C, strain cdc73, stronger effect = lower value 0.983 | S. cerevisiae deletion strains, locus YML016C, strain PPZ1, stronger effect = lower value 0.984 | S. cerevisiae deletion strains, locus YML032C, strain rad52, stronger effect = lower value 0.977 | S. cerevisiae deletion strains, locus YML120C, strain ndi1, stronger effect = lower value 1 | S. cerevisiae deletion strains, locus YML124C, strain tub3, stronger effect = lower value 0.989 | S. cerevisiae deletion strains, locus YMR058W, strain fet3, stronger effect = lower value 0.988 | S. cerevisiae deletion strains, locus YMR078C, strain ctf18, stronger effect = lower value 0.972 | S. cerevisiae deletion strains, locus YMR125W, strain sto1, stronger effect = lower value 0.981 | S. cerevisiae deletion strains, locus YMR129W, stronger effect = lower value 0.991 | S. cerevisiae deletion strains, locus YMR205C, strain PFK2, stronger effect = lower value 0.987 | S. cerevisiae deletion strains, locus YMR223W, strain ubp8, stronger effect = lower value 0.998 | S. cerevisiae deletion strains, locus YMR231W, strain pep5, stronger effect = lower value 0.963 | S. cerevisiae deletion strains, locus YMR263W, strain SAP30, stronger effect = lower value 0.981 | S. cerevisiae deletion strains, locus YMR307W, strain GAS1, stronger effect = lower value 0.971 | S. cerevisiae deletion strains, locus YNL067W, strain RPL9B, stronger effect = lower value 0.977 | S. cerevisiae deletion strains, locus YNL071W, strain lat1, stronger effect = lower value 0.991 | S. cerevisiae deletion strains, locus YNL128W, strain TEP1, stronger effect = lower value 0.99 | S. cerevisiae deletion strains, locus YNL153C, strain GIM3, stronger effect = lower value 0.98 | S. cerevisiae deletion strains, locus YNL209W, strain ssb2, stronger effect = lower value 0.994 | S. cerevisiae deletion strains, locus YNL233W, strain BNI4, stronger effect = lower value 0.978 | S. cerevisiae deletion strains, locus YNL248C, strain rpa49, stronger effect = lower value 0.986 | S. cerevisiae deletion strains, locus YNL250W, strain rad50, stronger effect = lower value 0.986 | S. cerevisiae deletion strains, locus YNL271C, strain bni1, stronger effect = lower value 0.968 | S. cerevisiae deletion strains, locus YNL298W, strain CLA4, stronger effect = lower value 0.974 | S. cerevisiae deletion strains, locus YNL307C, strain MCK1, stronger effect = lower value 0.985 | S. cerevisiae deletion strains, locus YNL322C, strain KRE1 (second series), stronger effect = lower value 0.984 | S. cerevisiae deletion strains, locus YNL322C, strain KRE1, stronger effect = lower value 0.993 | S. cerevisiae deletion strains, locus YNR049C, strain mso1, stronger effect = lower value 0.989 | S. cerevisiae deletion strains, locus YNR052C, strain pop2, stronger effect = lower value 1 | S. cerevisiae deletion strains, locus YOL006C, strain TOP1, stronger effect = lower value 0.841 | S. cerevisiae deletion strains, locus YOL012C, strain htz1 1.09 | S. cerevisiae deletion strains, locus YOL147C, strain pex11, stronger effect = lower value 0.98 | S. cerevisiae deletion strains, locus YOR001W, strain rrp6, stronger effect = lower value 1.01 | S. cerevisiae deletion strains, locus YOR061W, strain CKA2, stronger effect = lower value 0.981 | S. cerevisiae deletion strains, locus YOR069W, strain VPS5, stronger effect = lower value 0.984 | S. cerevisiae deletion strains, locus YOR070C, strain gyp1, stronger effect = lower value 0.995 | S. cerevisiae deletion strains, locus YOR080W, strain dia2, stronger effect = lower value 0.989 | S. cerevisiae deletion strains, locus YOR083W, strain WHI5, stronger effect = lower value 0.989 | S. cerevisiae deletion strains, locus YOR106W, strain vam3, stronger effect = lower value 1 | S. cerevisiae deletion strains, locus YOR136W, strain idh2, stronger effect = lower value 0.99 | S. cerevisiae deletion strains, locus YOR144C, strain elg1, stronger effect = lower value 0.992 | S. cerevisiae deletion strains, locus YOR184W, strain ser1, stronger effect = lower value 0.969 | S. cerevisiae deletion strains, locus YOR265W, strain rbl2, stronger effect = lower value 1.03 | S. cerevisiae deletion strains, locus YOR270C, strain vph1, stronger effect = lower value 1 | S. cerevisiae deletion strains, locus YOR290C, strain snf2, stronger effect = lower value 0.991 | S. cerevisiae deletion strains, locus YOR316C, strain cot1, stronger effect = lower value 0.983 | S. cerevisiae deletion strains, locus YPL051W, strain arl3, stronger effect = lower value 0.985 | S. cerevisiae deletion strains, locus YPL055C, strain LGE1, stronger effect = lower value 0.997 | S. cerevisiae deletion strains, locus YPL078C, strain atp4, stronger effect = lower value 1.02 | S. cerevisiae deletion strains, locus YPL106C, strain sse1, stronger effect = lower value 0.964 | S. cerevisiae deletion strains, locus YPL240C, strain hsp82, stronger effect = lower value 0.991 | S. cerevisiae deletion strains, locus YPL241C, strain CIN2, stronger effect = lower value 0.997 | S. cerevisiae deletion strains, locus YPR119W, strain clb2, stronger effect = lower value 0.984 | S. cerevisiae deletion strains, locus YPR141C, strain kar3, stronger effect = lower value 0.973 | S. cerevisiae deletion strains, locus YPR163C, strain tif3, stronger effect = lower value 0.978 | S. cerevisiae deletion strains, locus YPR167C, strain met16, stronger effect = lower value 0.987 | S. cerevisiae deletion strains, strain wtn01, stronger effect = lower value 0.967 | S. cerevisiae strains, strain wild type, stronger effect = lower value 0.996
